Measured values published in PubChem BioAssay.

test: MM1S cell viability effects, profiling panel, calcein-AM fluorescence, 48 h, basal (AID 1165); conditions: higher = more signal;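 also: viability of MM1S multiple myeloma cells under basal unstimulated conditions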
Also: test concentration not given here.

Point of comparison: `O=C1OCCC=C[C@H]2OC34C=CCN(CCN5CCOCC5)C(=O)[C@H]3N(CCCO)C(=O)[C@@H]4C12` (stereo partly specified), z-score -0.0305. Against it:
- O=C1NC(=O)C2C1C=CC(C(O)c1cccc(O)c1)N2Nc1ccc(Cl)cc1Cl (stereo unspecified) — lower, -3.03
- CC(C)C[C@@H]1NC(=O)C([C@@H](C)OCc2ccccc2)NC(=O)[C@@]23C(=O)N[C@@H](Cc4ccccc4)C2[C@H](C)[C@@]2(C)O[C@H]2C3/C=C/CC/C=C/CNC1=O (stereo partly specified) — lower, -1.31
- COc1ccc([Si](C)(C)[C@H]2[C@H](CCO)O[C@@]3(C(=O)N(Cc4ccc(N5CCOC5=O)cc4)c4ccccc43)[C@@H]2C)cc1 — lower, -2.54
- COc1ccc(CCNC(=O)[C@@]2(Sc3ccc(C)cc3)CC(=O)N(Cc3cc(C(F)(F)F)cc(C(F)(F)F)c3)[C@@H]2c2ccc(CO)cc2)cc1 — lower, -0.305
- CCCCC(O)C1C=CC2C(=O)NC(=O)C2N1Nc1ccc(Cl)cc1Cl (stereo unspecified) — lower, -1.55
- CO[C@H]1O[C@H](CO)[C@@H](OC(=O)Nc2ccc3c(c2)OCO3)[C@@H]2OC(=O)[C@@H](Cc3ccccc3)C/C=C/C[C@H](Cc3ccccc3)C(=O)O[C@@H]12 — lower, -0.69
- CN(C)C(=O)[C@]1(Cc2ccccc2CN=[N+]=[N-])N=C(c2ccc(OCCCO)cc2)O[C@@H]1c1ccccc1N=[N+]=[N-] — lower, -1.33
- C=CCNC(=O)[C@@H]1[C@H]2C(=O)O[C@H](c3ccccc3)[C@H](c3ccccc3)N2[C@H](c2ccccc2OCCO)[C@@]12C(=O)N(C(=O)OCCOC)c1ccc(C#CCCO)cc12 — higher, -0.02
- C=CCC(OC(C)=O)[C@@H]1[C@@H](N(Cc2cccc3ccccc23)C(=O)c2cccc3ccccc23)c2cc(OCCCO)ccc2N1C(=O)Cc1ccc2ccccc2c1 (stereo partly specified) — higher, 0.0031
- C=C(COC)/C(=C/C[C@@H](OC(C)=O)c1ccccc1OCCO)c1cc(C(=O)OC)ccc1OC — lower, -3.3
- COCC(=C=CC[C@@H](O)c1cccc(OCCO)c1)C[C@@H](O)COCc1ccccc1 — higher, 1.16
- CCCCC=C[C@@H](NC(=O)c1ccc(C(F)(F)F)cc1)c1ccccc1 — lower, -0.978
- COC(=O)[C@]1(CO)N=C(c2ccc(OCCCO)cc2)O[C@@H]1c1ccccc1CN=[N+]=[N-] — higher, 0.28
- COC(=O)[C@@]1(Cc2ccc(OC)cc2)[C@H]2c3cc(C(=O)N4CCCC4)n(CCc4ccc(OC)c(Br)c4)c3C[C@H]2CN1C(=O)c1ccccc1 — lower, -0.245
- COCCOC(=O)N1C(=O)[C@@]2(c3cc(C#CCC(C(=O)OC)C(=O)OC)ccc31)[C@H](C(=O)N1CCc3cc(OC)c(OC)cc3C1)[C@H]1C(=O)O[C@H](c3ccccc3)[C@H](c3ccccc3)N1[C@@H]2c1ccc(O)cc1 — lower, -0.422
- CCC(CC)C(O)C1C=CC2C(=O)N(C)C(=O)C2N1N1CCCCC1 (stereo unspecified) — lower, -0.651
- COc1cc2c(cc1O)C(c1ccc(CN3CCCC3)cc1)N(Cc1ccc([N+](=O)[O-])o1)CC2 (stereo unspecified) — higher, 0.279
- COc1cc(OC)c(C(O)C2C=CC3C(=O)N(c4ccccc4)C(=O)C3N2Nc2ccccc2F)cc1Br (stereo unspecified) — lower, -0.303
- NC(=O)N1C(=O)C2C(C1=O)C1C=C(CCCO)C2C(c2ccc(CN3CCCC3)cc2)N1Cc1cccc(OC(F)(F)F)c1 (stereo unspecified) — lower, -3.34
- CC(C)C[C@H]1NC(=O)[C@@]23C(=O)N[C@@H](Cc4ccccc4)C2[C@H](C)[C@@]2(C)O[C@H]2C3/C=C/C/C=C\CNC(=O)[C@@H]2CCCN2C1=O (stereo partly specified) — lower, -1.41
- COC(=O)[C@@]1(Cc2ccc(F)cc2)[C@H]2c3cc(C(=O)N(C)C)n(CCn4cc([N+](=O)[O-])nc4C)c3C[C@H]2CN1C(=O)c1ccccc1 — lower, -0.737
- C=CC[C@]1(C(=O)NCCCOC)N=C(c2ccc(OCCCO)cc2)O[C@H]1c1ccccc1 — lower, -0.464
- COCCOC(=O)N1C(=O)[C@@]2(c3cc(C#CC4=CCCCC4)ccc31)[C@H](c1ccccc1OCCO)N1[C@H](c3ccccc3)[C@H](c3ccccc3)OC(=O)[C@H]1[C@@H]2C(N)=O — lower, -3.11
- CC(C)C[C@@H]1NC(=O)[C@@]23C(=O)N[C@@H](Cc4ccccc4)C2[C@H](C)[C@@]2(C)O[C@H]2C3/C=C/C/C=C\CNC(=O)[C@@H](CC(C)C)NC1=O (stereo partly specified) — lower, -0.549

test: basal RPMI8226 viability, no added stimulus, profiling panel, cell-based, calcein-AM fluorescence, 48 h, PK04 Diversity Set (AID 1166); conditions: RPMI8226 myeloma viability, higher = more signal;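 also: cells grown under basal conditions without added stimulus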

Point of comparison: `COc1ccc([Si](C)(C)[C@@H]2[C@@H](CC(=O)N(CCO)Cc3ccccc3)O[C@]3(C(=O)N(Cc4ccc(N5CCC5=O)cc4)c4ccccc43)[C@H]2C)cc1`, z-score -3.15. Against it:
- CN1C(=O)[C@]2(CCC(=O)OC(C)(C)C)N=C(c3ccc(OCCCO)cc3)O[C@@H]2c2ccccc21 — lower, -3.26
- CC(c1ccccc1)C(O)C1C=CC2C(=O)N(c3ccccc3)C(=O)C2N1Nc1ccc(C#N)cc1 (stereo unspecified) — higher, -0.0442
- COCCOC(=O)N1C(=O)[C@@]2(c3cc(C#CCCO)ccc31)[C@H](C(=O)N1CCN(c3ncccn3)CC1)[C@H]1C(=O)O[C@H](c3ccccc3)[C@H](c3ccccc3)N1[C@@H]2c1ccc(O)cc1 — higher, 0.0881
- C#CCN(C/C=C/c1ccccc1)[C@H](CO[Si](C)(C)C(C)(C)C)c1ccccc1 — higher, -2.58
- NCCCC[C@@H]1NC(=O)[C@H]2C[C@@H](C(=O)O)[C@@H](c3cccc(OCCO)c3)N2C1=O — higher, 0.0324
- [N-]=[N+]=NCc1ccccc1C[C@]1(C(=O)N2CCCCC2)N=C(c2ccc(OCCCO)cc2)O[C@H]1c1ccccc1 — lower, -4.27
- CCCCC(=C=CC[C@H](O)c1ccc(OCCO)cc1)C[C@H](O)c1ccccn1 — higher, -0.585
- CN(C)C(=O)[C@@]1(CCS(=O)(=O)c2ccccc2)N=C(c2ccc(OCCCO)cc2)O[C@H]1c1ccccc1N=[N+]=[N-] — higher, -0.941
- [N-]=[N+]=NCc1ccccc1[C@@H]1OC(c2ccc(OCCCO)cc2)=N[C@]1(Cc1ccccc1)C(=O)NCc1ccccc1 — higher, -0.0369
- O=C(NCCO)C1=C[C@H](Oc2ccccc2I)[C@@H](O)[C@H](NCc2ccc(F)cc2)C1 — higher, -1.26
- O=C1NC(=O)C2C1C=CC(C(O)c1cccc(O)c1)N2Nc1ccc(Cl)cc1Cl (stereo unspecified) — higher, -1.52
- CC(C)C[C@@H]1NC(=O)C([C@@H](C)OCc2ccccc2)NC(=O)[C@@]23C(=O)N[C@@H](Cc4ccccc4)C2[C@H](C)[C@@]2(C)O[C@H]2C3/C=C/CC/C=C/CNC1=O (stereo partly specified) — higher, -2.32
- COc1ccc([Si](C)(C)[C@H]2[C@H](CCO)O[C@@]3(C(=O)N(Cc4ccc(N5CCOC5=O)cc4)c4ccccc43)[C@@H]2C)cc1 — lower, -3.98
- COc1ccc(CCNC(=O)[C@@]2(Sc3ccc(C)cc3)CC(=O)N(Cc3cc(C(F)(F)F)cc(C(F)(F)F)c3)[C@@H]2c2ccc(CO)cc2)cc1 — higher, -0.24
- CCCCC(O)C1C=CC2C(=O)NC(=O)C2N1Nc1ccc(Cl)cc1Cl (stereo unspecified) — higher, -2.27
- CO[C@H]1O[C@H](CO)[C@@H](OC(=O)Nc2ccc3c(c2)OCO3)[C@@H]2OC(=O)[C@@H](Cc3ccccc3)C/C=C/C[C@H](Cc3ccccc3)C(=O)O[C@@H]12 — higher, -0.197
- CN(C)C(=O)[C@]1(Cc2ccccc2CN=[N+]=[N-])N=C(c2ccc(OCCCO)cc2)O[C@@H]1c1ccccc1N=[N+]=[N-] — higher, -2.16
- O=C1OCCC=C[C@H]2OC34C=CCN(CCN5CCOCC5)C(=O)[C@H]3N(CCCO)C(=O)[C@@H]4C12 (stereo partly specified) — higher, -0.0605
- C=CCNC(=O)[C@@H]1[C@H]2C(=O)O[C@H](c3ccccc3)[C@H](c3ccccc3)N2[C@H](c2ccccc2OCCO)[C@@]12C(=O)N(C(=O)OCCOC)c1ccc(C#CCCO)cc12 — higher, -0.615
- C=CCC(OC(C)=O)[C@@H]1[C@@H](N(Cc2cccc3ccccc23)C(=O)c2cccc3ccccc23)c2cc(OCCCO)ccc2N1C(=O)Cc1ccc2ccccc2c1 (stereo partly specified) — higher, -1.9
- C=C(COC)/C(=C/C[C@@H](OC(C)=O)c1ccccc1OCCO)c1cc(C(=O)OC)ccc1OC — higher, -0.866
- COCC(=C=CC[C@@H](O)c1cccc(OCCO)c1)C[C@@H](O)COCc1ccccc1 — higher, 0.34
- CCCCC=C[C@@H](NC(=O)c1ccc(C(F)(F)F)cc1)c1ccccc1 — higher, -2.53
- COC(=O)[C@]1(CO)N=C(c2ccc(OCCCO)cc2)O[C@@H]1c1ccccc1CN=[N+]=[N-] — higher, 0.0032
- COC(=O)[C@@]1(Cc2ccc(OC)cc2)[C@H]2c3cc(C(=O)N4CCCC4)n(CCc4ccc(OC)c(Br)c4)c3C[C@H]2CN1C(=O)c1ccccc1 — higher, -1.51
- COCCOC(=O)N1C(=O)[C@@]2(c3cc(C#CCC(C(=O)OC)C(=O)OC)ccc31)[C@H](C(=O)N1CCc3cc(OC)c(OC)cc3C1)[C@H]1C(=O)O[C@H](c3ccccc3)[C@H](c3ccccc3)N1[C@@H]2c1ccc(O)cc1 — higher, -1.54
- CCC(CC)C(O)C1C=CC2C(=O)N(C)C(=O)C2N1N1CCCCC1 (stereo unspecified) — higher, -0.521
- COc1cc2c(cc1O)C(c1ccc(CN3CCCC3)cc1)N(Cc1ccc([N+](=O)[O-])o1)CC2 (stereo unspecified) — higher, -0.0679
- COc1cc(OC)c(C(O)C2C=CC3C(=O)N(c4ccccc4)C(=O)C3N2Nc2ccccc2F)cc1Br (stereo unspecified) — higher, -0.308
- NC(=O)N1C(=O)C2C(C1=O)C1C=C(CCCO)C2C(c2ccc(CN3CCCC3)cc2)N1Cc1cccc(OC(F)(F)F)c1 (stereo unspecified) — higher, -0.614
- CC(C)C[C@H]1NC(=O)[C@@]23C(=O)N[C@@H](Cc4ccccc4)C2[C@H](C)[C@@]2(C)O[C@H]2C3/C=C/C/C=C\CNC(=O)[C@@H]2CCCN2C1=O (stereo partly specified) — higher, -0.531
- COC(=O)[C@@]1(Cc2ccc(F)cc2)[C@H]2c3cc(C(=O)N(C)C)n(CCn4cc([N+](=O)[O-])nc4C)c3C[C@H]2CN1C(=O)c1ccccc1 — higher, 0.211
- C=CC[C@]1(C(=O)NCCCOC)N=C(c2ccc(OCCCO)cc2)O[C@H]1c1ccccc1 — higher, 0.511
- COCCOC(=O)N1C(=O)[C@@]2(c3cc(C#CC4=CCCCC4)ccc31)[C@H](c1ccccc1OCCO)N1[C@H](c3ccccc3)[C@H](c3ccccc3)OC(=O)[C@H]1[C@@H]2C(N)=O — lower, -4.02
- CC(C)C[C@@H]1NC(=O)[C@@]23C(=O)N[C@@H](Cc4ccccc4)C2[C@H](C)[C@@]2(C)O[C@H]2C3/C=C/C/C=C\CNC(=O)[C@@H](CC(C)C)NC1=O (stereo partly specified) — higher, -0.361
